In all, about 48,000 compounds went through this assay and about 13,000 (27%) showed an effect of 50% or more. The list shows a part of the results.
tested on: Wolbachia pipientis; test: Anti-Wolbachia Cell-Based Screen; type: functional; set-up: scale not given: in the data most compounds retested in dose-response had high values; settings: 5 µM

| SMILES | Percent Effect [%] |
| --- | --- |
| O=C(O)C(F)(F)F.O=C(O)C(F)(F)F.O=C(O)C(F)(F)F.c1ccc(COC[C@H]2CC[C@H]3[C@H](CCN3Cc3cccnc3)O2)nc1 | -5.696 |
| CN(C)c1nccc(N(C)C2CCCCC2)n1 | -7.043 |
| Cc1ccc(CNC(=O)N(Cc2ccccc2F)C2CC2)cn1 | -4.204 |
| CC(=O)N1CCC(CCNC(C)c2cc(C)cc(C)c2)CC1 (centres undefined) | -3.402 |
| COC(=O)c1cccn1C1CCN(C(=O)c2cc(F)ccc2C)CC1 | 95.76 |
| COc1ccccc1[C@@H]1CN(Cc2cnn(C)c2C)C[C@H]1C(=O)O | -12.3 |
| O=C(NCCC1CCCCO1)c1cc(COc2ccccc2F)[nH]n1 (centres undefined) | 0.1687 |
| CC(C)CN1CCCn2nc(CNC(=O)Cc3cccc(O)c3)cc2C1 | 6.027 |
| COCCn1ccc(NCc2scnc2C)n1 | 1.852 |
| O=C(c1cccc2c1OCCO2)N1CCCC(n2cccn2)C1 (centres undefined) | 108.1 |
| CC(c1ccncc1)N(C)C(=O)NCCOc1ccc(C#N)cc1 (centres undefined) | 100.4 |
| Cc1cnc(CN(C)C2CCN(CC(=O)N(C)c3nccs3)C2)o1 (centres undefined) | -8.119 |
| O=C(NC1CC1)N1CCOCC2(CCN(Cc3cccs3)C2)C1.O=C(O)C(F)(F)F (centres undefined) | 89.31 |
| c1cncc(-c2ccc3c(c2)CCC32CCNCC2)c1 | -33.05 |
| COc1ccc(Cl)cc1NCC(=O)NCc1cccnc1OC | 108 |
| Cc1cc(NC(=O)Cn2cnc(-c3cccs3)cc2=O)sn1 | 24.65 |
| O=C(c1cnco1)N1C[C@@H]2CC[C@H](Oc3cccc(F)c3)[C@@H]2C1 | -6.458 |
| Cn1cc(N2CCN(c3ccc(C#N)cc3F)CC2=O)cn1 | -27.57 |
| CCc1cc(N2CCCNCC2)n2nc(C)c(C)c2n1 | 3.882 |
| CCN(CC1CCOC1)C(=O)c1ccccc1N1CCOCC1 (centres undefined) | 5.823 |
| O=C(CCOc1ccc(Cl)cc1)NCCCn1cccn1 | 101.2 |
| O=C(Nc1nncs1)c1ccc(-n2cnnn2)cc1 | -0.9565 |
| Cc1ncnc2c1CCN(c1cc(C(F)(F)F)ncn1)CC2 | -23.9 |
| O=S1(=O)CCC(n2nc(COc3ccccc3)nc2-c2cnccn2)C1 (centres undefined) | -50.17 |
| COCCN1CC(C(=O)NCc2ccc(C)s2)CC1=O (centres undefined) | -3.089 |

| SMILES | Percent Effect [%] |
| --- | --- |
| CC(C)(C)n1ncc2c(=O)[nH]c(N3CCN(CC(F)F)CC3)nc21 | 4.311 |
| O=C(NCC1CCCCO1)c1ccc(-c2cccs2)[nH]c1=O (centres undefined) | 23.71 |
| O=C(c1ccnnc1)N1C[C@H](Oc2cccnc2)[C@H]2OCCC[C@H]21 | -6.406 |
| CC(C)c1noc(CNc2ccc(OC(F)F)cc2OC(F)F)n1 | -33.16 |
| CN(C)C(=O)N1Cc2nnn(C)c2C(COCC2CC2)C1 (centres undefined) | 7.957 |
| O=C(Cc1cccs1)N1C[C@@H]2COC[C@]2(COCc2cccnc2)C1.O=C(O)C(F)(F)F | -3.131 |
| CC1=N[C@@]2(CC[C@@H]3CN(Cc4ccccc4F)C[C@@H]32)C(=O)N1C | 100.6 |
| CN(C)c1nc2c(c(N3CCCC4(CC3)CNC(=O)O4)n1)CCCC2 (centres undefined) | 98.47 |
| Cc1cc(C(=O)N2CCN(CC(O)Cn3cccn3)CC2)c(C)o1 (centres undefined) | 3.42 |
| CC/C=C(/C)C(=O)NCc1ccnc(OC2CCOCC2)c1 | -6.645 |
| CNS(=O)(=O)c1ccc(CCC(=O)NCc2cccc(OC)c2)cc1 | 110.9 |
| CCNC(=O)CNS(=O)(=O)c1cc(Br)ccc1F | -3.098 |
| Cc1nc(N(C)C)nc(NCCc2ccccn2)c1C | 85.61 |
| COc1ccc(C)cc1CNCc1ccc(-n2nc(C)cc2C)nc1 | -14.66 |
| O=C(O)c1cc(-n2cc3c(n2)CCC3)cc(S(=O)(=O)NC2CCCC2)c1 | -14.64 |
| Cc1cc(CN2CCOC(CN(C)C)C2)no1 (centres undefined) | -11.72 |
| CCCOc1ccc(C(=O)N2CC[C@H]3CC[C@@H](C2)N3)cc1Cl | -21.75 |
| COC(=O)c1cccc(S(=O)(=O)N2CSCC2C(=O)N(C)C2CC2)c1 (centres undefined) | -20.06 |
| CCOCCN1CCN(Cc2nnc(C3CC3)o2)CC1 | -12.93 |
| CC(C)N(C)Cc1cnc2n1CCN(C(=O)c1cccs1)C2 | 6.203 |
| COCC(=O)N1CCCC1c1nc(C)c2c(n1)N(CC(C)C)C(=O)CC2 (centres undefined) | 117 |
| O=C1NC(=O)c2c3c(nc(O)c21)CCCC3 | 98.35 |
| O=C(CN1CC(c2nc(-c3cccs3)no2)C1)NCC1CCCO1.O=C(O)C(=O)O (centres undefined) | 11.99 |
| CN(CCCOc1ccccc1)Cc1nccn1C | -7.331 |
